Values joined by “and” are separate entries in the source; they are usually repeats but may differ in a detail not shown here. Equal entries are not always repeated. Hit rate of the full screen: of about 16,000 compounds, about 5,700 (36%) were called active. Roughly 24% stayed inconclusive and do not appear here. The call rests on the fitted dose curve; in most records, active means well fitted curve in the direction sought with a large enough effect; inconclusive means small, poorly fitted or top-dose-only effect, or effect the other way; inactive means no such curve, though single readings can be large or run the other way. This is one part of the list.
Target: Cytochrome P450 1A2 (Homo sapiens) (UniProt P05177)
Assay: Cytochrome panel assay with activity outcomes
Settings: recombinant CYP, pro-luciferin dealkylation, luminescence, p450-cyp1a2; series mostly up to 57.1 µM; activity, negative = inhibition: at the top concentration
On the % scale 0 is the no-effect control and ±100 the full control effect.

Cytochrome P450 1A2 (Homo sapiens), sequence (P05177 whole entry, looked up): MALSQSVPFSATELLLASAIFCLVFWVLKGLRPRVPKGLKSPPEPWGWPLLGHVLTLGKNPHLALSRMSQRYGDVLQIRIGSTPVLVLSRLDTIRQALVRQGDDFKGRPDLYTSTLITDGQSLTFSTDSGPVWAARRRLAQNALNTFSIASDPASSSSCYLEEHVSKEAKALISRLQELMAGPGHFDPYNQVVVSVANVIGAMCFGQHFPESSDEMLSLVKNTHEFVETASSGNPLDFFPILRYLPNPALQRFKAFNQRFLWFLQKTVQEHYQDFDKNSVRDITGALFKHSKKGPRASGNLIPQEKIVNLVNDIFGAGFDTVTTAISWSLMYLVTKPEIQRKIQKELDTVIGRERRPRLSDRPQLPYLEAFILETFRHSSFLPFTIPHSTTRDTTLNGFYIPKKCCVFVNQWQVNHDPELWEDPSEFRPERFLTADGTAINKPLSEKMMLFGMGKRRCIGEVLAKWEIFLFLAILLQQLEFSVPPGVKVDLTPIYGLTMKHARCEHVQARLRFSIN

activity, negative = inhibition, inactive:
O=C1[C@H]2[C@H]3[C@H](O)[C@H](O)C/C(=N/OCc4ccccc4)[C@H]3CC[C@@H]2C(=O)N1Cc1ccc2c(c1)OCO2 -4.06% [at 11.4 µM]
O=C(c1cc(C(F)(F)F)cc(C(F)(F)F)c1)N1CCC[C@@]2(CCN(c3ncccn3)C2)C1 -18.7%
COc1ccc(N2C(N)=NC(N)=NC2(C)C)cc1 10.4%
COc1ccc(CCNC(=O)CCN2C(=O)C(C)Oc3ccc(C)cc32)cc1OC (centres undefined) -23.7%
CCOC(=O)N1CCN(C(=O)c2ccc3nc(N4CCC(C)CC4)sc3c2)CC1 -26.8%
Cn1sc(NC(=O)c2ccccc2Cl)nc1=O -20.9%
O=C(c1csnn1)N1CCC2(CC1)CCN(c1ccncc1)CC2 -4.22%
Cc1ccccc1N=C(N)Nc1ccccc1C -9.83%
CO[C@@H]1COC(=O)C/C=C\[C@H](C)[C@@H](NS(=O)(=O)c2ccc(C)cc2)COC(=O)C/C=C\[C@@H]1C -5.33% [at 11.4 µM] and -2.04% [at 11.4 µM]
Cc1ccc(C)c(N(CC(=O)NC2CCCC2)C(=O)c2cc3cc4cccc(C)c4nc3s2)c1 -13.8%
O=C(c1csnn1)N1CCC2(CC1)CCN(C(c1ccccc1)c1ccccc1)CC2 -12.1%
O=C(CP(=O)(c1ccccc1)c1ccccc1)Nn1cnnc1 -30%
CNC(=O)c1ccc(-c2sc3nc(N4CCOCC4)c4c(c3c2N)CC(C)(C)OC4)o1 1.36%
Nc1ncnc2c1ncn2[C@H]1O[C@@H](C(=O)O)[C@@H](O)[C@H]1O -10.9% [at 11.4 µM]
COc1ccc(CNC(C)(C)C)cc1Cl 4.33%
CC(=O)N1CCC[C@@]2(CCN(Cc3nccs3)C2)C1 -9.06%
COCC(=O)N1CCC[C@@]2(CCN(c3ncccn3)C2)C1 -10.7%
Cc1ccc(C(C)C)n1C(=O)OC(C)(C)C 6.74% [at 11.4 µM]
COc1ccc(C(=O)Nc2ccc(C(=O)OCC(=O)c3ccccc3)cc2)cc1 -1.73%
CN(C)CCCN1CCC2(CCC(C(C)(C)C)CC2)CC1 -1.31% [at 11.4 µM]
O=c1[nH]c(=O)n(Cc2ccco2)c2c1C(C(F)(F)F)(C(F)(F)F)N=C(CCC1CCCCC1)N2 -18.8%
COC(=O)[C@H](Cc1ccccc1)NC(=O)[C@@H](C)CO -9.35% [at 11.4 µM]
c1ccc2c(c1)nnn2CN1CCOCC1 -8.08% [at 11.4 µM]
CCC1CC(CSc2ncn[nH]2)OC1=O (centres undefined) 0.612%
CC(=O)OC[C@H]1O[C@@H](O/N=C(\C)CCN2CCc3nc(-c4ccccc4)c(-c4ccccc4)cc3C2)[C@H](OC(C)=O)[C@@H](OC(C)=O)[C@H]1OC(C)=O -0.893% [at 11.4 µM]
O=C(CCC(=O)Nc1ccccc1)NNC(=O)c1cccs1 -23.3%
COc1ccc(NC(=O)C2CC(=O)NC3=C2C(=O)CC(C)(C)C3)cc1 (centres undefined) -2.7%
C[n+]1cn(CC(O)COCc2ccccc2)c2ccccc21 (centres undefined) -13%
Cc1ccccc1CS(=O)(=O)CCC(=O)NCCCN1CCN(c2ccccc2F)CC1 -19.6%
CCCN(CC1CC1)c1nc(C)nc(Nc2c(Cl)cc(Cl)cc2Cl)c1Cl -15.7%
COc1ccc(/C(O)=C2/C(=O)C(=O)N(Cc3cccnc3)C2c2ccco2)cc1OC (centres undefined) 5.59%
Cc1ccccc1C(=O)NNC(=O)c1ccc(F)cc1 2.52%
COc1cc(C2SCCCCCCCCCCSC(c3ccc(O)c(OC)c3)SCCCCCCCCCCS2)ccc1O (centres undefined) -6.91% [at 2.29 µM]

AC50, active:
O=C(CSCc1cccc(Br)c1)N/N=C/c1ccc2c(c1)OCO2 2.51 µM
COc1ccc(CNc2nc(-c3c(C)noc3C)nc3ccccc23)c(OC)c1 0.794 µM
Fc1ccc(COc2ccc(Br)cc2CNCc2ccncc2)cc1 0.316 µM
COc1ccc(NC(=S)N(CCc2nc3cc(C)c(C)cc3[nH]2)Cc2cccnc2)cc1 15.8 µM
Cc1ccc(OCC(=O)N/N=C\c2c(C)n(C)c3ccccc23)c([N+](=O)[O-])c1 0.562 µM
Cc1ccc2nc(Cc3ccc(N)cc3)[nH]c2c1 3.98 µM
COCCNc1ncnc2ccc(-c3ccccc3OC)cc12 2 µM
Clc1ccc(-c2nc3ncccn3c2Nc2ccc3c(c2)OCCO3)cc1 6.31 µM
S=C(NCCSCc1c(Cl)cccc1Cl)Nc1ccccc1 1.41 µM
O=C(N/N=C\c1cn(-c2ccccc2)nc1-c1ccccc1)c1ccc(Br)o1 3.55 µM
CNc1ncnc2ccc(-c3ccccc3C#N)cc12 1 µM
Cc1cc(C=O)c(C)n1-c1ccc(N2CCCCC2)c([N+](=O)[O-])c1 14.1 µM
COC(=O)c1ccc(Oc2nc(N(C)C)nc(N3CCOCC3)n2)cc1 3.55 µM
Cn1c(Oc2ccccc2)c(C=O)c2ccccc21 7.08 µM
COc1cccc(C(=O)N(Cc2ccccc2)Cc2cc3cc4c(cc3[nH]c2=O)OCCO4)c1 14.1 µM
CSc1ccc(NC(=O)NCCN2CCc3ccccc3C2)cc1 14.1 µM
Cc1cccc(NC(=O)c2cc(=O)c3ccccc3o2)n1 2 µM
Cc1cccc(CNc2cc(-c3cccc(C#N)c3)ncn2)c1 0.158 µM
COc1ccc2[nH]cc(CCNc3cc(-c4ccccc4C)ncn3)c2c1 1 µM
Cc1c(C#N)c(=O)oc2ccc3ccccc3c12 0.126 µM
Cc1cc(C)n(-c2nc(NC(C)C)nc(NC(C)C)n2)n1 10 µM
CC(=O)NCCc1c(Cc2ccccc2)[nH]c2ccccc12 12.6 µM
c1csc(CNc2ncnc3ccc(-c4ccoc4)cc23)c1 3.16 µM
O=C(/C=C\NCC(=O)c1ccccc1)c1ccccc1 5.01 µM
Cc1cnc(NC(=O)CSc2ccc(Cl)cc2)s1 3.16 µM
Cc1nc(-c2c(C(F)(F)F)noc2-c2ccc(O)cc2O)cs1 12.6 µM

— PubChem BioAssay AID1851 (National Center for Advancing Translational Sciences (NCATS), 2009)
